Source: PubChem
ELG1 DNA repair: qHTS screen for small molecules that inhibit ELG1-dependent DNA repair in human embryonic kidney (HEK293T) cells expressing luciferase-tagged ELG1. Potency, µM (top dose mostly 46.1 µM), for the others: at the top dose activity change, negative = inhibition, hits mostly inhibitors. AID 504467, 2011. HEK293T ELG1-luciferase reporter, luminescence, 16 h; DNA damage induced by 5-fluorouridine. actives 2.3% (n = 330,000); also: potency is read from the fitted curve at half-maximal effect; nearly all actives have a fitted effect of over 55% in size
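Quantitative HTS, concentration-response format. 2,000 cells/well co-treated with 5-fluorouridine and compound, 16 hr in 5% CO2 at 37 °C; ONE-Glo luminescence read after 30 min.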
HT1080NT lethal: qHTS for induction of synthetic lethality in tumor cells producing 2HG: qHTS for the HT-1080-NT fibrosarcoma cell line; actives 1.6% (n = 360,000); AID 686970, 2013; HT-1080-NT fibrosarcoma viability, CellTiter-Glo ATP luminescence, 48 h; Potency, µM (doses to about 46.1 µM), for the others: at the top dose activity, negative = less viability, actives largely listed as cytotoxic;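 also: NT is the 2HG producing partner of a matched IDH1 knockdown line; potency is read from the fitted curve at half-maximal effect; 0% = DMSO-treated cells and -100% = media-only wells without cells; nearly all actives have a fitted effect of over 55% in size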
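Toxicity toward the 2HG-producing NT line was scored as %Activity, normalised to DMSO and no-cell wells, from CellTiter-Glo luminescence after 48 hours' treatment.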
TDP1 cell noCPT: qHTS for Inhibitors of human tyrosyl-DNA phosphodiesterase 1 (TDP1): qHTS in cells in absence of CPT. DT40 Tdp1-/- hTDP1 cells, no CPT, ATP luminescence, 48 h. Potency, µM (highest dose often 46.2 µM), inactives show top-dose activity change, negative = growth inhibition, usual class: inhibitors. actives 15% (n = 420,000). AID 686978, 2013; also: potency is read from the fitted curve at half-maximal effect; nearly all actives have a fitted effect of over 55% in size
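Luminescent ATP content (CellTiter-Glo) served as the growth readout. Knockout chicken DT40 cells expressing human TDP1 were exposed to compounds without camptothecin for a minimum 48 hr at 37 °C.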
DT40 TDP1 CPT: qHTS for Inhibitors of human tyrosyl-DNA phosphodiesterase 1 (TDP1): qHTS in cells in presence of CPT | actives 12% (n = 420,000) | Potency, µM (highest dose often 46.2 µM), for the others: at the highest dose activity change, negative = growth inhibition, most hits filed as inhibitors | AID 686979, 2013 | chicken DT40 Tdp1-/-;hTDP1 cells + 20 nM CPT, ATP luminescence, 48 h; also: potency is read from the fitted curve at half-maximal effect; nearly all actives have a fitted effect of over 55% in size
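Chicken DT40 Tdp1-/- cells complemented with human TDP1, 400 cells/well, exposed to compounds plus 20 nM camptothecin for at least 48 h at 37 C; viability read as ATP content by CellTiter-Glo luminescence.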
HT1080 IDH1KD tx: qHTS for induction of synthetic lethality in tumor cells producing 2HG: qHTS for the HT-1080-IDH1KD cell line; HT-1080 IDH1 knockdown viability, ATP luminescence, 48 h; Potency, µM (titrated, usually from 46.1 µM), for the others: at the top dose activity, negative = toxicity, hits mostly cytotoxic; actives 2% (n = 360,000);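 also: potency is read from the fitted curve at half-maximal effect; 0% = DMSO wells and -100% = cell-free medium wells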
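Knockdown cells (IDH1KD HT-1080) received compounds 2 h after plating at 750 cells/well and were kept 48 h at 37 °C in 5% FBS RPMI. A CellTiter-Glo luminescence read gave % activity for curve fitting.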
IL-1B inflam inh: qHTS for Inhibitors of Inflammasome Signaling: IL-1-beta AlphaLISA Primary Screen; THP-1 LPS/ATP IL-1B secretion, AlphaLISA, 16 h; active compounds read low; activity change, % at 57.5 µM; actives 4.7% (n = 360,000); in the data active = activity change below about -50%; inconclusive = mostly about -30% to -49%
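Secreted IL-1B measured by AlphaLISA bead assay after 16 h compound exposure of THP-1 cells; compounds (final up to 57.5 uM) added 1 h before LPS (250 ng/mL) and ATP (1.25 mM) stimulation; lower signal means less secretion.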
* hit, by the source's call; i = inactive; ? = inconclusive; / = no result given; ! = not active in a repeat; [ ] = remark or other dose. Shown are actives, neighbours in structure and some others; about 19% of the full set was active somewhere. Unless noted, calls follow the shape of the dose curve; as a rule, active = well fitted curve in the direction sought with a large enough effect; inconclusive = small, poorly fitted or top-dose-only effect, or another doubt; inactive = no such curve, though single readings can be large; an effect the other way counts as inactive or inconclusive. Unless noted, % is scaled to controls: 0 for no effect and ±100 for the full control effect.

SMILES	ELG1 DNA repair	HT1080NT lethal	TDP1 cell noCPT	DT40 TDP1 CPT	HT1080 IDH1KD tx	IL-1B inflam inh
COc1ccc(Cl)cc1NC(=O)COC(=O)C1COc2ccccc2O1 (stereo unspecified)	25%	1%	8%	7%	7%	26
OC[C@H](S)CS	/	/	16µM*	8.9µM*	/	/
N=c1oc2ccc(Br)cc2cc1C(=O)NCc1ccc(F)cc1	6%	0%	8.2µM*	?	0%	-21
COc1ccccc1NS(=O)(=O)c1cc(NC(=O)c2ccncc2)ccc1N1CCCC1	?	-12%	21µM*	?	-10%	-25
O=C1C(Nc2cccc(O)c2)=C(N2CCCCC2)C(=O)c2ccccc21	13µM*	?	7.3µM*	8.2µM*	?	-84*
CCCn1cc(CN2CCC(Cc3ccccc3)(C(=O)OCC)CC2)c(C)n1	-10%	-24%	?	?	-19%	0
COCC(=O)N/N=C\c1ccc(OC/C=C/c2ccccc2)c(OC)c1	?	-11%	?	?	-17%	i
CCOC(=O)C1=C(COC(=O)c2cc(S(=O)(=O)N3CCOCC3)ccc2F)NC(=O)NC1C (stereo unspecified)	/	-5%	-6%	-20%	-2%	-95*
C[C@H](O)[C@@H]1C(=O)N2CCc3c([nH]c4ccccc34)[C@@H]2C[C@@H]1N(C)C(=O)Nc1cccc2ccccc12	/	?	?	?	?	-15
CCNc1ncc2nc(C)c(=O)n(C)c2n1	/	/	-1%	-1%	/	/
O=C(CN(c1ccccc1Cl)S(=O)(=O)c1ccccc1)NCc1ccccc1	-25%	-3%	-9%	?	3%	-10
CCOC(=O)c1c(C)[nH]c(C(=O)COC(=O)c2cc(C)oc2C)c1C	?	-2%	-19%	?	-24%	?
COCCn1nnnc1C(c1ccc(C)cc1)N1CCN(Cc2ccc3c(c2)OCO3)CC1 (stereo unspecified)	-3%	6%	?	16µM*	10%	-14
Cc1ccccc1-c1noc(-c2ccc(NCc3ccco3)c([N+](=O)[O-])c2)n1	/	/	-28%	?	/	/
O=C(NC1CCCc2ccccc21)c1ccc2c(c1)sc1nc(-c3ccccc3)cn12 (stereo unspecified)	/	/	18µM*	8.2µM*	/	/
CN(C)C(=O)CSc1nnc(-c2cccnc2)n1-c1ccccc1	-2%	8%	-4%	0%	3%	10
C=CCSc1ncc(C(=O)OCC)c(N)n1	?	2%	2%	-5%	-13%	13
O=C1[C@H](Cc2ccccc2)NCC=CC[C@@H](c2ccco2)N1Cc1ccccc1	/	-2%	?	?	-1%	-4
C#CCNC(=O)C1=C[C@@H](c2cn(C(C)=O)c3ccccc23)C[C@@H](OCc2ccc(CO)cc2)O1	?	-6%	23µM*	23µM*	-7%	17
CCC1CN(C(=O)NCc2cccc(OC)c2)c2cc(Cl)ccc2O1 (stereo unspecified)	0%	-2%	?	15µM*	-6%	0
CCCn1c(-c2nonc2N)nc2ccccc21	16µM*	-24%	?	?	-8%	-6
CC1CN(CCNC(=O)C2CCCc3c2[nH]c2ccccc32)Cc2ccccc2O1 (stereo unspecified)	/	/	?	18%[9.04 µM]	/	/
O=S1(=O)N[C@@H](Cc2ccccc2)COc2cccc(N3CCN(Cc4ccccc4F)CC3)c21	/	?	18µM*	?	?	15
O=C(NCCN1CCCCC1)Nc1ccc(Cl)cc1	-5%	-15%	-2%	29%	-13%	10
CCOc1ccccc1NC(=O)Cc1coc2ccc(C)cc12	-20%	6%	16µM*	?	9%	28
SMILES	ELG1 DNA repair	HT1080NT lethal	TDP1 cell noCPT	DT40 TDP1 CPT	HT1080 IDH1KD tx	IL-1B inflam inh
On1onc2c3cc(-c4ccccc4)nc3ccc21	?	-24%	5.2µM*	2.9µM*	?	-14
COc1cc(C(=O)Nc2ccc(S(=O)(=O)N3CCCCC3C)cc2)cc(OC)c1OC (stereo unspecified)	?	-26%	?	21µM*	?	?
O=c1c(-c2cc3ccccc3o2)[n+]([O-])c2ccccc2n1OCc1ccccn1	?	1%	15µM*	?	3%	0
CCN(C(=O)c1ccco1)c1nnc(-c2cccnc2)s1	?	4%	-26%	-4%	3%	-12
CCOC(=O)[C@]12CCC=C1N(Cc1ccccc1)C(=O)[C@H](CC(=O)NCc1cccs1)C2	/	9%	23µM*	?	2%	-14
Nc1cc2c3ccccc3ccc2c2ccccc12	/	-1%	?	?	?	-5
CC(=O)Nc1ccc(NC(=O)CSc2nnc(-c3cccnc3)o2)cc1	8%	-1%	-5%	11%	-1%	-9
Cc1ccccc1NC(=O)CSCc1cc(=O)n2ccsc2n1	15%	3%	13%	3%	10%	-11
COc1cc(C(=O)N2CCN(c3ccc([N+](=O)[O-])cc3)CC2)ccc1OCc1c(C)noc1C	-13%	-2%	16µM*	?	-8%	-8
COc1cc(NC(=O)c2ccc(-c3cccnc3)c3ccoc23)cc(OC)c1OC	/	-14%	6.5µM*	13µM*	3%	0
O=C(/C(=C/O)N=Nc1cccc(C(F)(F)F)c1)c1ccccc1	?	?	?	?	-23%	-95*
